Screening data (PubChem BioAssay)
NS1 function inh – qHTS Assay for Inhibitors of Influenza NS1 Protein Function. Potency, µM (doses to about 46.1 µM), for inactives: at the top dose activity, positive = more growth. hit rate 0.4% among 270,000; calls by dose curve; also: potency is read from the fitted curve at half-maximal effect; actives are rising curves; nearly all actives have a fitted effect of over 50% in size
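In this qHTS, NS1 from influenza A is expressed in budding yeast, where it slows growth. Cells are switched from glucose to 2% galactose medium (pH 6.0, -URA), treated with compound, and growth recovery is read at OD600.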
Sm TGR inh – qHTS Assay for the Inhibitors of Schistosoma Mansoni Peroxiredoxins. purified TGR, DTNB reduction, TNB absorbance 405 nm. AID 485364, 2010. hit rate 3% among 360,000. Potency, µM (series often up to 114 µM), without a hit: at the top dose activity change, negative = inhibition, most hits filed as inhibitors; also: potency is read from the fitted curve at half-maximal effect; % is scaled to controls: 0 for no effect and ±100 for the full control effect; nearly all actives have a fitted effect of over 60% in size
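First, TGR (20 nM dispensed) and NADPH were mixed with compound. Second, a 15 min room-temperature incubation followed. Third, further NADPH and then DTNB were added to start the reaction. Finally, TNB absorbance was monitored kinetically.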
Pf growth 48h – Primary qHTS for delayed death inhibitors of the malarial parasite plastid, 48 hour incubation. P. falciparum luciferase growth in erythrocytes, 48 h. hit rate 5.9% among 310,000. AID 504832, 2011. Potency, µM (series often up to 28.7 µM), for the others: at the top dose activity change, negative = inhibition, actives largely listed as inhibitors; also: potency is read from the fitted curve at half-maximal effect; % is scaled to controls: 0 for no effect and ±100 for the full control effect
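Read-out is firefly luciferase luminescence from an integrated reporter in P. falciparum, so falling signal marks reduced parasite growth. Infected erythrocytes were at 2% hematocrit and 0.1% parasitemia (final) in Albumax-supplemented RPMI 1640.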
Shiga toxin inh – A qHTS for Small Molecule Inhibitors of Shiga Toxin. Vero cells, Shiga toxin protein synthesis inhibition reporter. hit rate 9.2% among 290,000. inhibition, % at 38.7 µM; in the data active = inhibition mostly above about 28%, no sharp cut-off; inactive = mostly below about 43%; also: 0% is about no effect
Cycloheximide cs – Cycloheximide Counterscreen for Small Molecule Inhibitors of Shiga Toxin; hit rate 12% among 300,000; cell reporter, cycloheximide protein synthesis inhibition counterscreen; max response, %; in the data active = max response mostly above about 13%, no sharp cut-off; inactive = mostly below about 14%; also: read at 38.3 µM for the half of the compounds with a filed dose; 0% is about no effect
Pf growth 96h – Primary qHTS for delayed death inhibitors of the malarial parasite plastid, 96 hour incubation; P. falciparum luciferase reporter growth, 96 h; hit rate 6.9% among 320,000; Potency, µM (doses to about 28.7 µM), for inactives: at the highest dose activity change, negative = inhibition, most hits filed as inhibitors; AID 504834, 2011; also: potency is read from the fitted curve at half-maximal effect; % is scaled to controls: 0 for no effect and ±100 for the full control effect
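Two parasite generations (96 h, 37 C, 5% CO2) of compound exposure in infected erythrocytes (0.05% parasitemia, 2% hematocrit). Luciferase-reporter P. falciparum; decreased luminescence indicates inhibited growth, aimed at apicoplast-acting delayed death.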
* hit, by the source's call; ? = inconclusive; · = not tested or not shown; + = active, no number; [ ] = another dose, or the depositor's remark. A selection: hits, their analogues and other compounds. The true share with any hit is near 21%. Unless noted, calls follow the shape of the dose curve; as a rule, active = well fitted curve in the direction sought with a large enough effect; inconclusive = small, poorly fitted or top-dose-only effect, or another doubt; inactive = no such curve, though single readings can be large; an effect the other way counts as inactive or inconclusive.

SMILES	NS1 function inh	Sm TGR inh	Pf growth 48h	Shiga toxin inh	Cycloheximide cs	Pf growth 96h
Oc1ccc(N=Nc2ccc3c(c2)OCCO3)c2cccnc12	·	-25%	1µM*	135*	44*	?
COc1cccc(NC(=O)CN(C)C(C)C(=O)Nc2cc([N+](=O)[O-])ccc2Cl)c1 (stereo not drawn)	·	5%	-16%	9	-2	-17%
CC(C)C(NC(=O)C(CC(=O)O)NC(=O)C(CCCCN)NC(=O)C(N)CCCN=C(N)N)C(=O)NC(Cc1ccc(O)cc1)C(=O)O (stereo not drawn)	·	·	-1%	·	·	1.5µM*
C/C(=N\OC(=O)C1CC1)C1CC1c1ccc(F)cc1 (stereo not drawn)	·	0%	59%	-5	-2	6%
Cc1ccc(-n2nc(C)c3c(C)cc(=O)n(CC(=O)Nc4cc(Cl)ccc4C)c32)cc1	·	-5%	·	·	·	·
CCN(c1ccccc1)S(=O)(=O)c1ccc(N2CCN(c3ccccc3O)CC2)nc1	·	-22%	6.6µM*	·	·	9.3µM*
CCC(OC(=O)C(NC(=O)c1ccccc1)c1ccccc1)C(=O)Nc1cc(C)on1 (stereo not drawn)	-17%	-4%	15%	26	-2	7%
Cc1ccc(CNC(=O)c2cccn2-c2nnc(N3CCCCC3)s2)cc1	·	5%	·	·	·	·
COc1ccc(C(O)(CCC(C)C)C(CN2CCOCC2)c2ccc(Cl)cc2)cc1 (stereo not drawn)	2%	-2%	1.7µM*	5	-3	-24%
COc1cccc2sc(N3CCN(C(=O)c4ccc([N+](=O)[O-])o4)CC3)nc12	·	?	0.83µM*	·	·	0.74µM*
CCN(CC)S(=O)(=O)c1ccc(NC(=O)COC(=O)CCc2cc(OC)c(OC)c(OC)c2)cc1	-2%	-6%	-10%	-11	-1	-6%
Cc1cc(C(=O)COC(=O)c2ccc3c(c2)OCO3)c(C)n1CC1CCCO1 (stereo not drawn)	-1%	-4%	281%	147*	40*	331%
O=C(CSc1ccc(-c2cccs2)nn1)N1CCCCC1	3%	3%	99%	52*	46*	-29%
C/C=C\C=C\C(=O)N1CC2(CC(c3cccc(NC(=O)COc4ccc(Cl)cc4)c3)=NO2)C[C@H]1C(N)=O (stereo partly drawn)	5%	7.1µM*	13µM*	2	-6	10µM*
Cc1nn2c(NCCOCCO)c3c(nc2c1-c1ccccc1)CCC3	-1%	0%	45%	39	1	?
O=C1CC(c2ccco2)CC(O)=C1C=NCC1NCCc2ccccc21 (stereo not drawn)	-1%	?	10µM*	6	-2	1%
OC(C#CCN1CCCC1)(c1ccccc1)c1cccnc1 (stereo not drawn)	7%	32µM*	?	28	-4	?
Cc1cnc(C(=O)N2CCCC(C(=O)c3cccc(OC(C)C)c3)C2)cn1 (stereo not drawn)	1%	9%	18%	1	-3	?
CC(=O)NC(c1ccccc1)c1cc(Cl)c2cccnc2c1O (stereo not drawn)	-125%	-23%	0.83µM*	-13	-1	?
COc1ccc(Cl)cc1-c1nc(N)nc(N(C)C)n1	-4%	2%	-5%	-7	-3	0%
O=C1CCN(CCc2ccccc2)CCN1CCSc1ccc(Br)cc1	-37%	?	59%	-5	2	68%
COc1ccc(N/C(=C/[N+](=O)[O-])SC)cc1	·	?	8%	-13	-4	?
CCCOc1ccc(C(=O)Nc2ccc3nn(-c4ccc(OC)c(Cl)c4)nc3c2)cc1	·	4%	·	·	·	·
COc1ccc2nc(Nc3ccc4c(c3)OCO4)sc2c1	?	8%	159%	45*	39*	1%
Cc1ccc(/C=N/NC(=O)Cn2cnc3c2c(=O)n(C)c(=O)n3C)s1	2%	8%	?	-10	-7	?
SMILES	NS1 function inh	Sm TGR inh	Pf growth 48h	Shiga toxin inh	Cycloheximide cs	Pf growth 96h
Clc1ccc(CSc2nc3ccncc3[nH]2)cc1	-76%	3%	·	51*	51*	4.7µM*
CCOC(=O)C1CCN(C(=O)CCCn2c(=O)c3cccn3c3cccnc32)CC1	9%	79µM*	-3%	-3	3	?
O=C(c1ccccc1)N1CCCCC1CCN1CCCCC1 (stereo not drawn)	·	-11%	·	·	·	·
Cc1cccc(C)c1Nc1c(-c2ccccn2)nc2ccccn12	·	9%	?	-13	-3	-11%
O=C(CCSc1ccc(Br)cc1)c1ccc(O)cc1	-95%	2.5µM*	-3%	6	-1	5%
OC(CN1c2ccccc2Sc2ccccc21)Cn1nnc2ccccc21 (stereo not drawn)	-150%	8%	4.7µM*	18	16*	?
CCCn1c(SCC(=O)N2c3ccccc3CC2C)nnc1-c1ccco1 (stereo not drawn)	-9%	-23%	12µM*	-3	-2	?
COCCn1c(C)cc(C(=O)COC(=O)C23CC4CC(CC(O)(C4)C2)C3)c1C	0%	-6%	145%	57*	38*	142%
CCC(=O)N1CCc2cc(Br)cc(S(=O)(=O)NCCN3CCCCC3CC)c21 (stereo not drawn)	4%	-12%	?	-7	1	?
O=C(Nc1ccc(Cl)cc1)c1ccc(CN2CCc3ccccc3C2)cc1	-7%	-1%	-4%	15	19	?
CCOc1ccc2ncc3c(-c4ccc(C)cc4)nn(-c4cccc(F)c4)c3c2c1	·	0%	·	·	·	·
CC(=O)c1cccc(S(=O)(=O)N2CCCC(c3nc4c(nnn4Cc4ccc(C)cc4)c(=O)[nH]3)C2)c1 (stereo not drawn)	12%	10%	?	-14	-1	28%
CCOc1ccccc1C(=O)NCC(=O)NNC(=O)CN(C)S(=O)(=O)c1ccc(Cl)cc1	·	-4%	3%	·	·	?
CCN(CC)c1ccc2cc(C(N)=O)c(=N)oc2c1	-1%	·	35%	42	41*	33%
O=C(NCc1ccco1)/C(=C\c1ccc(F)cc1)NC(=O)c1ccco1	23%	32µM*	11%	-7	-2	1%
Cc1ccc(C)c(NC(=O)C(OC(=O)c2ccc(NC(=O)CC#N)cc2)c2ccccc2)c1 (stereo not drawn)	·	-4%	10µM*	·	·	?
CN1c2ccccc2N(C)C1(C)c1ccccc1	?	45µM*	2.3µM*	13	1	0%
CC(NC(=O)c1ccccc1Cl)C1COc2ccccc2O1 (stereo not drawn)	-1%	1%	98%	51*	31*	0%
CCNc1nc(NCC)n2c(SCC(=O)Nc3ccc(OC(F)F)cc3)nnc2n1	·	1%	?	·	·	?
CCn1c2c(c(=N)c3c1CCC3)CCCC2	-1%	-1%	0.52µM*	-4	-1	?
Nc1ncnc2n[nH]c(Nc3ccc(F)cc3)c12	·	·	·	-12	-6	·
